For assay [1], the target named is Nuclear receptor subfamily 1 group I member 2 (Homo sapiens) (UniProt O75469). The assay can be described thus: Human pregnane X receptor (PXR) small molecule agonists, qHTS assay (AID 1346982). Also: nearly all actives have a fitted effect of over 35% in size. Also: potency is read from the fitted curve at half-maximal effect. The method in brief: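 Agonist mode qHTS: PXR-Luc HepG2 cells plated 5 hr before DMSO-dissolved compounds were pinned in, cultured 24 hr at 37 C, 5% CO2; ONE-Glo luminescence readout.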
In general terms: qHTS replaces the single test concentration by a dilution series.

Assay [2] concerns the target Cytochrome P450 2D6 (Homo sapiens) (UniProt P10635). In words: Cytochrome P450 Family 2 Subfamily D Member 6 (CYP2D6) small molecule antagonists: luciferase reporter qHTS assay (AID 1671196). Also: nearly all actives have a fitted effect of over 50% in size. Also: potency is read from the fitted curve at half-maximal effect. The method in brief: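 P450-Glo format: CYP2D6 converts a proluciferin substrate to luciferin in an NADPH-driven reaction lasting 1 h at room temperature. Light output, proportional to CYP2D6 activity, reflects interference by test chemicals.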

For assay [3], the target named is Cytochrome P450 2C19 (Homo sapiens) (UniProt P33261). The assay can be described thus: Cytochrome P450 Family 2 Subfamily C Member 19 (CYP2C19) small molecule antagonists: luciferase reporter qHTS assay (AID 1671197). Also: nearly all actives have a fitted effect of over 65% in size. Also: potency is read from the fitted curve at half-maximal effect. The method in brief:
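Luminescent readout of CYP2C19 activity: luciferin product detected 20 min after adding detection reagent. Before that, compound and enzyme-substrate mix preincubated 10 min at room temperature; NADPH-regenerating system started a 1 h, 37C reaction. Ketoconazole as positive control.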
(Reporter assays use an easily measured gene product as a stand-in for the process of interest.)

Assay [4] addresses Cytochrome P450 2C9 (Homo sapiens) (UniProt P11712). In words: Cytochrome P450 Family 2 Subfamily C Member 9 (CYP2C9) small molecule antagonists: luciferase reporter qHTS assay (AID 1671198). Also: nearly all actives have a fitted effect of over 50% in size. Also: potency is read from the fitted curve at half-maximal effect. The method in brief: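 CYP2C9 activity was measured with a P450-Glo proluciferin substrate. Enzyme–substrate mix was held with compound for 10 min at room temperature, then NADPH regeneration solution was added for 1 h at 37C. Luciferin product was read as luminescence.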

Assay [5] has as its target Voltage-gated inwardly rectifying potassium channel KCNH2 (Homo sapiens) (UniProt Q12809). In words: Human Ether-a-go-go-Related Gene (hERG) channel small molecule antagonists: fluorescence cell-based qHTS assay (AID 1671200).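 Also: hERG-expressing U2OS cells given a thallium stimulus after FluxOR II dye loading; series mostly up to about 77 µM; nearly all actives have a fitted effect of over 50% in size.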 The method in brief: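 First, 1000 cells per well are seeded and cultured overnight at 37 C. Next, FluxOR II dye is loaded for 1 h at room temperature, protected from light. After 10 more minutes, stimulus is added and fluorescence is read.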
(The hERG channel carries a current that helps repolarise heart muscle cells.)

Assay [6] addresses Cytochrome P450 3A4 (Homo sapiens) (UniProt P08684). In words: Cytochrome P450 Family 3 Subfamily A Member 4 (CYP3A4) small molecule antagonists: luciferase reporter qHTS assay (AID 1671201). Also: nearly all actives have a fitted effect of over 50% in size. Also: potency is read from the fitted curve at half-maximal effect. The method in brief: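 Enzyme and proluciferin substrate are mixed with test chemicals for 10 min, then NADPH regeneration system drives turnover for 1 h at room temperature. A detection reagent halts the reaction; luminescence after 20 min gives relative activity.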

In assay [7] the target is Cytochrome P450 1A2 (Homo sapiens) (UniProt P05177). The assay can be described thus: Cytochrome P450 Family 1 Subfamily A Member 2 (CYP1A2) small molecule antagonists: luciferase reporter qHTS assay (AID 1671199). Also: nearly all actives have a fitted effect of over 50% in size. Also: potency is read from the fitted curve at half-maximal effect. The method in brief: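 Inhibition of CYP1A2 conversion of proluciferin to luciferin, detected by luminescence. Reaction run 1 h at room temperature with NADPH regeneration after brief compound preincubation.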

Results filed as inconclusive are left out. A number with no mark means an inactive call. Active and inactive are the calls of the source. Calls follow the shape of the dose curve; as a rule, active = well fitted curve in the direction sought with a large enough effect in the repeat runs; inconclusive = weak or mixed curves; inactive = no such curve, though single readings can be large; an effect the other way counts as inactive or inconclusive.

Chain of Cytochrome P450 2D6 (Homo sapiens) (P10635 whole entry, looked up): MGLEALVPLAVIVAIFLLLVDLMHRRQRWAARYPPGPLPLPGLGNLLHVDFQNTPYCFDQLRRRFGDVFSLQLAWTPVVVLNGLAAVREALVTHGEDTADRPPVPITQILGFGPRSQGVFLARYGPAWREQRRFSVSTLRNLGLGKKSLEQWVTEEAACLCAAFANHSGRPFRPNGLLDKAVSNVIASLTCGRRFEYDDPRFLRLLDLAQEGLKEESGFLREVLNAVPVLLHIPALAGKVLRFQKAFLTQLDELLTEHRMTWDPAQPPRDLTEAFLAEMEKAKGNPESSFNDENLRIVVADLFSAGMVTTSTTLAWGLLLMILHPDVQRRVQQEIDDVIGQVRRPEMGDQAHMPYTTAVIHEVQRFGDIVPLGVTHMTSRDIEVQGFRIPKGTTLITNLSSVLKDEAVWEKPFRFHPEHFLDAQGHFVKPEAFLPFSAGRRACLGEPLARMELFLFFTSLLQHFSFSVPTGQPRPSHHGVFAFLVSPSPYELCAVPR
Chain of Nuclear receptor subfamily 1 group I member 2 (Homo sapiens) (O75469 whole entry, looked up): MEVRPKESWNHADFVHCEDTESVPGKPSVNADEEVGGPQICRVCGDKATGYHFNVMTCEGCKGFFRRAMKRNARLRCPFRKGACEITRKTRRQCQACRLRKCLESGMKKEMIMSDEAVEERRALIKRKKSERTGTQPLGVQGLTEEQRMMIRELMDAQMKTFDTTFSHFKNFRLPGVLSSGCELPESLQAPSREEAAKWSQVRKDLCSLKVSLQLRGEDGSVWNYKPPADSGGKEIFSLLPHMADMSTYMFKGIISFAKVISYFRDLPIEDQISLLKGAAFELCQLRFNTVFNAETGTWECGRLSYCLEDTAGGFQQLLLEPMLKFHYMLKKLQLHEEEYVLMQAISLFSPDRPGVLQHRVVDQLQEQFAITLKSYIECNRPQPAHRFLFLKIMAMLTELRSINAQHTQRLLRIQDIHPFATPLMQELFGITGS
Chain of Cytochrome P450 2C19 (Homo sapiens) (P33261 whole entry, looked up): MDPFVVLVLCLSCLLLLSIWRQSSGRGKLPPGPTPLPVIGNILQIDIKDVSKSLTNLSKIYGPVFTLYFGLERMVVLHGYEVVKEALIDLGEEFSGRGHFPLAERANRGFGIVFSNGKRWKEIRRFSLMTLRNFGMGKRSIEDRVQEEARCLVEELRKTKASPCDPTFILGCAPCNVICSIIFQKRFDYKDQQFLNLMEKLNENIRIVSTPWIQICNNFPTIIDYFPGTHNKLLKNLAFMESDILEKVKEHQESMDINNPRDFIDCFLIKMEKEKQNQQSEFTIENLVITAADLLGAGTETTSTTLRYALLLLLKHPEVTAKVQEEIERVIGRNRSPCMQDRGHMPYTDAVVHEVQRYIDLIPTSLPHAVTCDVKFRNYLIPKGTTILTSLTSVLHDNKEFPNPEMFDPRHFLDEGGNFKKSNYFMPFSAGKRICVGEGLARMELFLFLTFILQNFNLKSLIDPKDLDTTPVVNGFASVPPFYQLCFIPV
Chain of Cytochrome P450 3A4 (Homo sapiens) (P08684 whole entry, looked up): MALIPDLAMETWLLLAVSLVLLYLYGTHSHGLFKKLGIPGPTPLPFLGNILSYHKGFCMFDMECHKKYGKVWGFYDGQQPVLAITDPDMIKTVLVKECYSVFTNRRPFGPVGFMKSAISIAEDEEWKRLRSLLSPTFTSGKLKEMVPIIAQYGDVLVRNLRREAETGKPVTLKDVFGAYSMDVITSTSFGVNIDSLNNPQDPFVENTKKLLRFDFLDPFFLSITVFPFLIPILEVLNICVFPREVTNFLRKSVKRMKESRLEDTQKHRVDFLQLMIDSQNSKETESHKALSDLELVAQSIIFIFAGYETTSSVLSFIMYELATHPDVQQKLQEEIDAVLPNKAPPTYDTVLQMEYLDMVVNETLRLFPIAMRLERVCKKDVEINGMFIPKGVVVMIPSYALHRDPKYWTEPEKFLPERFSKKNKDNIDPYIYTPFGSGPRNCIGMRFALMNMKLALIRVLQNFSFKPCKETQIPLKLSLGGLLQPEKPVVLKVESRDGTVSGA
Chain of Voltage-gated inwardly rectifying potassium channel KCNH2 (Homo sapiens) (Q12809 whole entry, looked up): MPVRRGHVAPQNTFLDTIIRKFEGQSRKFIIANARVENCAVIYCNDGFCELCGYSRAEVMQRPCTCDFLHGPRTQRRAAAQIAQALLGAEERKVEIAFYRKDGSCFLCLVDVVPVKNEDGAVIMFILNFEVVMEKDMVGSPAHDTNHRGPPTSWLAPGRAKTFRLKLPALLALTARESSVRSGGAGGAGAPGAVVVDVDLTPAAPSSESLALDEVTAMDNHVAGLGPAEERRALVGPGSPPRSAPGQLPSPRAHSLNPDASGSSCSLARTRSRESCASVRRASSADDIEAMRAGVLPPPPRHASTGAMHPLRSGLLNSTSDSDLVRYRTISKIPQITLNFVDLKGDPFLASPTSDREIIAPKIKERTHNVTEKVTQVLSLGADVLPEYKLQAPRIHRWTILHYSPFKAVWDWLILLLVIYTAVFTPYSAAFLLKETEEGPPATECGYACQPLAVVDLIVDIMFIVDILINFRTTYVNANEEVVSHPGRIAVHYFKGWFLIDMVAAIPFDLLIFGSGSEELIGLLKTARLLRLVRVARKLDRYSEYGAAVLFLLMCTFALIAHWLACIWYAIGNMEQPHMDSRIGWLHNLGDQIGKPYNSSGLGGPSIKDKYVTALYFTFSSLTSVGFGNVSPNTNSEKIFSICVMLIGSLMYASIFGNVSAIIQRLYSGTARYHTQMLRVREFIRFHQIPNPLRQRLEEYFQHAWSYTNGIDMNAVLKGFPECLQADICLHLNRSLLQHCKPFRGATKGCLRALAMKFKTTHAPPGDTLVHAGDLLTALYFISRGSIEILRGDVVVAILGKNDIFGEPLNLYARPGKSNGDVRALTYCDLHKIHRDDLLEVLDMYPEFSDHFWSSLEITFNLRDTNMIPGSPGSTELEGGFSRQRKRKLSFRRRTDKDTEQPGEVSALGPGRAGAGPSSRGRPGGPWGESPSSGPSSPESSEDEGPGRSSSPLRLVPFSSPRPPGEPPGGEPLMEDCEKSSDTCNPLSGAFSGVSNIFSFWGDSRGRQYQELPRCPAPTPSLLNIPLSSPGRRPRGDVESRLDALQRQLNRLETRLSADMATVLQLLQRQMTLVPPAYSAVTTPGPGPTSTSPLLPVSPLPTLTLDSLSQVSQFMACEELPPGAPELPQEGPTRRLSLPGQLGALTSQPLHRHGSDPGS
Chain of Cytochrome P450 1A2 (Homo sapiens) (P05177 whole entry, looked up): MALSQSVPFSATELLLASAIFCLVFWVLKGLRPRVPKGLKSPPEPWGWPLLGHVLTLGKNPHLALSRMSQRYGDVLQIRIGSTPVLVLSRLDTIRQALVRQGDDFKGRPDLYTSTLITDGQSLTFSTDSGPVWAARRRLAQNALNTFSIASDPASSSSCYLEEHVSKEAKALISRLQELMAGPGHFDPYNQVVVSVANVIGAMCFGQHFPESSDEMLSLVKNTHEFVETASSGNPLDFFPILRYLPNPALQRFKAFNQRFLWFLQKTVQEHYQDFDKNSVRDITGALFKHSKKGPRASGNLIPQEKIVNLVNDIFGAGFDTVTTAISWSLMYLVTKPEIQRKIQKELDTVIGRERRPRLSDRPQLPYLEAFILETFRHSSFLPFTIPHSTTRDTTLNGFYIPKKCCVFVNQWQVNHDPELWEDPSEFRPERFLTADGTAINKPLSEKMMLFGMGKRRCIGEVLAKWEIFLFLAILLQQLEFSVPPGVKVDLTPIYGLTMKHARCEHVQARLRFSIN
Chain of Cytochrome P450 2C9 (Homo sapiens) (P11712 whole entry, looked up): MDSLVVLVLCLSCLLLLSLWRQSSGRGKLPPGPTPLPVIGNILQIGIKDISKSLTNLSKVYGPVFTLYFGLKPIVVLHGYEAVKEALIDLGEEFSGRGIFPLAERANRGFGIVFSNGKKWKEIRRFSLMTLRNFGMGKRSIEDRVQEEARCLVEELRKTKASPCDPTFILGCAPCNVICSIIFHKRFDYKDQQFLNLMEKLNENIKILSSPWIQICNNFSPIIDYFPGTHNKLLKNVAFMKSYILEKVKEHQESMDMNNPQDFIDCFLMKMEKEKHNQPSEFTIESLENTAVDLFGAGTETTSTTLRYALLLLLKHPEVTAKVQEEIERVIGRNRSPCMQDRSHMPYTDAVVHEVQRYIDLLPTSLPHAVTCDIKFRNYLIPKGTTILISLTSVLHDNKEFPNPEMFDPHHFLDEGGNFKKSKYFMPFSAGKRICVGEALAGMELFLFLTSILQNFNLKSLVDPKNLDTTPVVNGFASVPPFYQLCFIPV

In the case of `Cc1ccc(C(C)NC(=O)[C@@H](NC(=O)OC(C)C)C(C)C)cc1` (stereo partly drawn), the Potency in assay [1] was 21.6 µM (active); in assay [2] it was 35.5 µM (active); in assay [3], 56.2 µM (active); in assay [4], 31.6 µM (active); in assay [6], 3.55 µM (active). Besides, the Potency result in assay [5] is “inactive”.

Regarding `O=[N+]([O-])c1c(Cl)cc(Cl)cc1Cl`, the Potency result in assay [1], in assay [2], in assay [3], in assay [4], in assay [5] and in assay [6] was “inactive” in each case.

For `CCOCCOCC`, the Potency result in assay [1], in assay [2], in assay [3], in assay [4], in assay [5] and in assay [6] was “inactive” in each case.

Turning to `COc1ccc(CCO)cc1`, the Potency result in assay [1], in assay [2], in assay [5] and in assay [6] was “inactive” each time. Besides, the Potency is 71 µM (active) in assay [3], 79.6 µM (active) in assay [4] and 63.3 µM (active) in assay [7].

For the molecule `CC(O)CC(C)O` (stereo not drawn), the Potency result in assay [1], in assay [2], in assay [3], in assay [4], in assay [5] and in assay [6] was “inactive” each time.

With `CCc1occc(=O)c1O`, the Potency entry in assay [1], in assay [2], in assay [3], in assay [4], in assay [7] and in assay [6] was “inactive” throughout.

With `C[Si]1(C)O[Si](C)(C)O[Si](C)(C)O[Si](C)(C)O[Si](C)(C)O1`, the Potency result in assay [1], in assay [2], in assay [3], in assay [4], in assay [7] and in assay [5] was “inactive” in each case. In addition, the Potency result in assay [6] was “inactive”.

`O=C1NC(c2ccccc2)(c2ccccc2)C(=O)N1COP(=O)(O)O`: the Potency entry in assay [1], in assay [2], in assay [3], in assay [4], in assay [5] and in assay [6] was “inactive” in each case.

As to `O=C(O)CNC(=O)CNC(=O)CNC(=O)CSC(=O)c1ccccc1`, the Potency entry in assay [1], in assay [2], in assay [3], in assay [4], in assay [7] and in assay [5] was “inactive” in each case. Moreover, the Potency entry in assay [6] is “inactive”.

For `CC(=O)OC(C)=O`, the Potency result in assay [1], in assay [2], in assay [4], in assay [7] and in assay [6] was “inactive” each time. Further, in assay [3], the Potency was 72.3 µM (active).

For `O=C(O)CSCC(=O)NC1CCSC1=O` (stereo not drawn), the Potency entry in assay [1], in assay [2], in assay [3], in assay [4], in assay [7] and in assay [6] was “inactive” in each case.

Consider `CCCCSCCCC`, for which the Potency result in assay [1], in assay [2], in assay [7], in assay [5] and in assay [6] was “inactive” throughout. For the same molecule, the Potency in assay [3] is 79.6 µM (active); in assay [4], 63.3 µM (active).

`CC(=O)O[C@H]1C[C@@H]2CC[C@@]1(C)C2(C)C`: the Potency entry in assay [1], in assay [2], in assay [3], in assay [4], in assay [5] and in assay [6] was “inactive” each time.

For the molecule `[O-][n+]1cccc(/C(Cl)=N/OC[C@@H](O)CN2CCCCC2)c1`, the Potency entry in assay [1] and in assay [4] was “inactive” in each case. For the same molecule, in assay [2], the Potency is 15.5 µM (active).

`CCCCCCCCCCCCCCCCCC#N`: the Potency entry in assay [1], in assay [2], in assay [4], in assay [5] and in assay [6] was “inactive” in each case.

In the case of `OC1OCCOC1O` (stereo not drawn), the Potency entry in assay [1], in assay [2], in assay [4], in assay [5] and in assay [6] was “inactive” throughout. Besides, the Potency in assay [7] is 35.6 µM (active).

Consider `COc1nc(N)nc2nc[nH]c12`, for which the Potency result in assay [1], in assay [4] and in assay [5] was “inactive” each time. The Potency in assay [2] was 10 µM (active); in assay [7], 17.9 µM (active).

Regarding `O=Cc1cc2ccccc2o1`, the Potency entry in assay [1], in assay [2], in assay [4], in assay [5] and in assay [6] was “inactive” in each case. For the same molecule, the Potency in assay [7] was 31.7 µM (active).

Take `C/C(=C1\CCOC(=O)S1)N(C=O)Cc1cnc(C)nc1N`: the Potency result in assay [1], in assay [4], in assay [7] and in assay [5] was “inactive” in each case. Besides, the values for the Potency in assay [2] and in assay [6] were 13.8 µM (active) and 15.5 µM (active), respectively.

`Cc1ccccc1C(N)=O`: the Potency result in assay [1], in assay [4], in assay [5] and in assay [6] was “inactive” in each case. In addition, the Potency in assay [2] is 56.3 µM (active).

On to `CC1=C(O)C(=O)C(C)O1` (stereo not drawn), for which the Potency result in assay [1], in assay [2], in assay [4], in assay [5] and in assay [6] was “inactive” throughout.

Consider `C=CCCCC`, for which the Potency result in assay [1], in assay [2], in assay [3], in assay [4] and in assay [6] was “inactive” each time.

These data come from PubChem BioAssay (Tox21).
